In the supplement of paper PMC10849652:
Targets with a hit are over-represented here; the source holds about 7,900 in all. About 0.6% of all pairs of compound and target were hits. A number with no mark means an inactive call.

How the values were obtained:
Experiment in all cases: log2 fold change, soluble protein after heating vs DMSO (PISA); higher = thermal stabilisation; K562 cells, 10 uM, 30 min; active = over 0.2 and 3.5 SD of the protein, either way, in both replicates (recomputed)
[1] = compound: NC(=O)Nc1cc(-c2cccc(F)c2)sc1C(=O)N[C@H]1CCCNC1
In short: (§1)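 Soluble protein was defined as the supernatant after 21,000xg for 90 min. It came from K562 cells at 2×10^6 cells/mL given 10 μM compound for 30 min, heated in aliquots for 3 min across 48°C-58°C, pooled, and extracted in PBS with 0.5% NP-40 at 4°C, and was quantified by TMTpro 16plex LC-MS/MS with equalised channel sums. Thermal stability against control samples, from duplicates, is reported as log2 fold change.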

[2] = compound: NC(=O)c1cnc(N[C@@H]2CCCC[C@@H]2N)nc1Nc1cccc(-n2nccn2)c1
In short: as §1

[3] = compound: NC1(c2ccc(-c3nc4ccn5c(=O)[nH]nc5c4cc3-c3ccccc3)cc2)CCC1
In short: as §1

[4] = compound: NCC(=O)Nc1ccc(-n2nc(C(F)(F)F)cc2-c2ccc3c(ccc4ccccc43)c2)cc1
In short: as §1

[5] = compound: Nc1ccccc1NC(=O)c1ccc(CNC(=O)OCc2cccnc2)cc1 [entinostat]
In short: as §1

[6] = compound: O=C(CCCCCCC(=O)Nc1ccccc1)NO [vorinostat]
In short: as §1

[7] = compound: O=C(CCCCCCNC(=O)c1cnc(N(c2ccccc2)c2ccccc2Cl)nc1)NO [citarinostat]
In short: as §1

[8] = compound: O=C(O)c1ccc2c(c1)nc(Nc1cccc(Cl)c1)c1ccncc12 [silmitasertib]
In short: as §1

[9] = compound: O=C1NC(=O)C(c2cnc3ccccn23)=C1c1cn2c3c(cc(F)cc13)CN(C(=O)N1CCCCC1)CC2
In short: as §1

[10] = compound: c1cc(OCCN2CCCCC2)cc(-c2n[nH]c3ccc(-c4nnc[nH]4)cc23)c1
In short: as §1

[11] = compound: c1cn2cc(-c3ccc4cn[nH]c4c3)nc(Nc3ccc(N4CCOCC4)cc3)c2n1 [entospletinib]
In short: as §1

Chain of UniProt P14635 (P14635 whole entry, looked up): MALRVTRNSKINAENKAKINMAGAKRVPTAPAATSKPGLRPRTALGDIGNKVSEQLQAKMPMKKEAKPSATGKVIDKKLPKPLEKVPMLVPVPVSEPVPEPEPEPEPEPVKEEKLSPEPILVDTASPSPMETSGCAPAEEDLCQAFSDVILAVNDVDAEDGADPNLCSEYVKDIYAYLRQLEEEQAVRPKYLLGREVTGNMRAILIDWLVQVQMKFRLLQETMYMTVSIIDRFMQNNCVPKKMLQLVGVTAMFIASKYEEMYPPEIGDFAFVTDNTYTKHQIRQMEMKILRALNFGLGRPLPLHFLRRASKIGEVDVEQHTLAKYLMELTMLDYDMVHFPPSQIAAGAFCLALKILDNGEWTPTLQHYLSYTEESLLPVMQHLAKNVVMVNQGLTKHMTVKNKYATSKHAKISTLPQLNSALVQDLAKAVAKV
Chain of UniProt P0C0L4 (P0C0L4 whole entry, looked up): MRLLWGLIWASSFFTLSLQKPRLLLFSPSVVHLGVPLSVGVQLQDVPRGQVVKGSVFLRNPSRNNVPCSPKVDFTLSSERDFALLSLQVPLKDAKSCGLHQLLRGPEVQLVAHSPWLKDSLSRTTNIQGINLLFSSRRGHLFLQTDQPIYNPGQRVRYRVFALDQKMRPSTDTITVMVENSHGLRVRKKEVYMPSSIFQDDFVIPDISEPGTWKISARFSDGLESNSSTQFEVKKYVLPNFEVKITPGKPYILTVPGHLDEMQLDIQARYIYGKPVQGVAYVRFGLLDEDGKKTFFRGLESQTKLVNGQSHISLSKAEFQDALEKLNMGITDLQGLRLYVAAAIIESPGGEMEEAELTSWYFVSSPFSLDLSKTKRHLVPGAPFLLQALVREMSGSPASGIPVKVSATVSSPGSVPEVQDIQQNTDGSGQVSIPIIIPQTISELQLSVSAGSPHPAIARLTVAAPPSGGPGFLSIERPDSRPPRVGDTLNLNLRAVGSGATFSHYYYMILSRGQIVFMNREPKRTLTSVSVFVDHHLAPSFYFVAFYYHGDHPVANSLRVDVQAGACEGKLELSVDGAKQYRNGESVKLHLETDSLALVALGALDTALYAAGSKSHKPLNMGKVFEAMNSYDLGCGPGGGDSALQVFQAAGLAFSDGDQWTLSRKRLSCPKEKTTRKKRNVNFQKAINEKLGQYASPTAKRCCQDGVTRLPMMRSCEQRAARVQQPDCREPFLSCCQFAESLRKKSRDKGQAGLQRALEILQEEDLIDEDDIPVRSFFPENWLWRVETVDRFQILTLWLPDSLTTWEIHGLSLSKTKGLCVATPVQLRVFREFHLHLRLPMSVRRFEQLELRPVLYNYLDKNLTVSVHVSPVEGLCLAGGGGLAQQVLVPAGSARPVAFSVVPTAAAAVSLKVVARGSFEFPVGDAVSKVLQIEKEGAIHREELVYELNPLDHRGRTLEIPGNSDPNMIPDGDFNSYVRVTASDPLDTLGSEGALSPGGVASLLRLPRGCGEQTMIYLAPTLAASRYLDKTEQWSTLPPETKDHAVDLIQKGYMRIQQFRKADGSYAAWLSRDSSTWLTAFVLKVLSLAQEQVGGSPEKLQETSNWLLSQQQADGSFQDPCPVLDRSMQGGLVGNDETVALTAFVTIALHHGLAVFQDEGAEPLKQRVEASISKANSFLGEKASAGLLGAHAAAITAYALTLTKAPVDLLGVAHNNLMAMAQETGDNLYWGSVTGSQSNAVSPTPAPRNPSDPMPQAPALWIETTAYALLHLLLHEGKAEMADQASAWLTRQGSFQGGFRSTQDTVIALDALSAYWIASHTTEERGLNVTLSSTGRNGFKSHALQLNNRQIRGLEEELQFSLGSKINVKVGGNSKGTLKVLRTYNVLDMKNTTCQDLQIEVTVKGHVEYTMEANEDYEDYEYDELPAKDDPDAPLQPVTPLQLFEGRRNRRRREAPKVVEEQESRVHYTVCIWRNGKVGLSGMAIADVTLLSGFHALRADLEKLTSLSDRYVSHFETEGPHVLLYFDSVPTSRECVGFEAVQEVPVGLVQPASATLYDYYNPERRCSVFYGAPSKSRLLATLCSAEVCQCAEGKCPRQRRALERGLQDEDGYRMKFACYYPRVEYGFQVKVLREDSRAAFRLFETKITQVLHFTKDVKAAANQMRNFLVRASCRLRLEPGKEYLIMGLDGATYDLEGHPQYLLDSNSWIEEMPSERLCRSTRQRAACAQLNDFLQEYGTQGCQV
Chain of UniProt P05937 (P05937 whole entry, looked up): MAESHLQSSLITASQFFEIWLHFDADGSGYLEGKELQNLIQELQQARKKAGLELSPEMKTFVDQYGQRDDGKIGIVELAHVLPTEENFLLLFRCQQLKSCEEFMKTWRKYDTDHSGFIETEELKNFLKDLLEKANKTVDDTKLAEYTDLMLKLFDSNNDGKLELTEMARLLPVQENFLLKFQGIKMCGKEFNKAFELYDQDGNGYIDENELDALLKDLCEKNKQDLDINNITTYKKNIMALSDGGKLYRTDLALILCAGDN
Chain of UniProt P33240 (P33240 whole entry, looked up): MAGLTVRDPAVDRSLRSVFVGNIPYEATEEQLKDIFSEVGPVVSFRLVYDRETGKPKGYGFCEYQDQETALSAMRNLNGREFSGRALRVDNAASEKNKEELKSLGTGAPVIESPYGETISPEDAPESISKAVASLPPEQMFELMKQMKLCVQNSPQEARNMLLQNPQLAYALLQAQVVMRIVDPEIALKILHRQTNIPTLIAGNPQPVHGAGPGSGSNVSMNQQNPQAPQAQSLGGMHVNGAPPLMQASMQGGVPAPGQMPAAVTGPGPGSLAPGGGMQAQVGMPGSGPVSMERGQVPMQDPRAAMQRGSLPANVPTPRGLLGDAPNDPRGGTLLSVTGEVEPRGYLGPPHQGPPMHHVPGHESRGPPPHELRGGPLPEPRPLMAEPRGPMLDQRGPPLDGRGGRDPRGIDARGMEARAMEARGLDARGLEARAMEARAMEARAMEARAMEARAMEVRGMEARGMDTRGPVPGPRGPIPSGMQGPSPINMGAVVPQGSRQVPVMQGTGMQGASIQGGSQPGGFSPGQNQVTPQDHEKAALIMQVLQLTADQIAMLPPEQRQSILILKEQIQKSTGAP
Chain of UniProt P20674 (P20674 whole entry, looked up): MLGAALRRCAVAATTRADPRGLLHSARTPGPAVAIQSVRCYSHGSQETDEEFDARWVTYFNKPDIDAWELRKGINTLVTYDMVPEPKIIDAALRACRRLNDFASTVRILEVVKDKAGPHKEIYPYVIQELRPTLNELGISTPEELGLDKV
Chain of UniProt Q5RI15 (Q5RI15 whole entry, looked up): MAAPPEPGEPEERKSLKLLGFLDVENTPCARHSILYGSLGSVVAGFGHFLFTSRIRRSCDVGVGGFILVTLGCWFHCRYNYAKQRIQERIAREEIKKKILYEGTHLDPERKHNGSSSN
Chain of UniProt A6NHX0 (A6NHX0 whole entry, looked up): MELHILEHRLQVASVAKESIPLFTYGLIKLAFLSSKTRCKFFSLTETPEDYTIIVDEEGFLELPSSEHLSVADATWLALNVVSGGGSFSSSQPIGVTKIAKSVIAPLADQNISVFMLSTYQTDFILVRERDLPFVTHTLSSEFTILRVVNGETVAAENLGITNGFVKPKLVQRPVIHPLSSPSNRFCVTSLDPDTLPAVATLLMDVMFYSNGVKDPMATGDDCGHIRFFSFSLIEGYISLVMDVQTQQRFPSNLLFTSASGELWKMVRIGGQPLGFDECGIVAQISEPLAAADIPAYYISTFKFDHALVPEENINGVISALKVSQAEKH
Chain of UniProt P48509 (P48509 whole entry, looked up): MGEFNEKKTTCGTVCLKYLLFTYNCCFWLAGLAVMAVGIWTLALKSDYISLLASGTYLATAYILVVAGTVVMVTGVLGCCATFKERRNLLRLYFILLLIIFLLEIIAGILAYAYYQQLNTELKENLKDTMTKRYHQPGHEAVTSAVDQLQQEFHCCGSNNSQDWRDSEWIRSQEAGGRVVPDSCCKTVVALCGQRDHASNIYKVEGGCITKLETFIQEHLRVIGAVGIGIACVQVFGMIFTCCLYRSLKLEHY
Chain of UniProt Q8IWX8 (Q8IWX8 whole entry, looked up): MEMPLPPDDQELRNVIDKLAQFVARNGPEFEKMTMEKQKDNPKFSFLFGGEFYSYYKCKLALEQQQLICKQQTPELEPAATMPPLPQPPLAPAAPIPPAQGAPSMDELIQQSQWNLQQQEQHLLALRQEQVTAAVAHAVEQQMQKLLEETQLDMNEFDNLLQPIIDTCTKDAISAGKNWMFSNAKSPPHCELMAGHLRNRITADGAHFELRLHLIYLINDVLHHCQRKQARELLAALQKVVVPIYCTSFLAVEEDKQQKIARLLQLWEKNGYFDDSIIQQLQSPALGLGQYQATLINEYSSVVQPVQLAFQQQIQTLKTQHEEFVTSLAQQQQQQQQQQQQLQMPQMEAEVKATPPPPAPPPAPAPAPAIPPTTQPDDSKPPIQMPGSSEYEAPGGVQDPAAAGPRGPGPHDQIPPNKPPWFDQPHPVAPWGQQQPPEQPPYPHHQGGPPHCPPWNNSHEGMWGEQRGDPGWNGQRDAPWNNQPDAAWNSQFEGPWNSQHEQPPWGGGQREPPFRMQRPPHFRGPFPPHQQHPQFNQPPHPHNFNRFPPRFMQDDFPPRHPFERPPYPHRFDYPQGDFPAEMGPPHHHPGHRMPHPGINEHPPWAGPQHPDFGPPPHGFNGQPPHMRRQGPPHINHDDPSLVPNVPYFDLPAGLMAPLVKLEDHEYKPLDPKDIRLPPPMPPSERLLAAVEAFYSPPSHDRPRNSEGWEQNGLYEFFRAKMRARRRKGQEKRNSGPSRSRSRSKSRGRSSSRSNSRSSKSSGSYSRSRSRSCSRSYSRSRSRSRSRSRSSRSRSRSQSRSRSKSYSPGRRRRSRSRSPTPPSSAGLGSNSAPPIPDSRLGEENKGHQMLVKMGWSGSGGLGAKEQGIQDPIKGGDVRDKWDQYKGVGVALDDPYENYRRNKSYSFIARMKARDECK

Target | log2 fold change [1] | log2 fold change [2] | log2 fold change [3] | log2 fold change [4] | log2 fold change [5] | log2 fold change [6] | log2 fold change [7] | log2 fold change [8] | log2 fold change [9] | log2 fold change [10] | log2 fold change [11]
COX20 isoform 2 (UniProt Q5RI15) | -0.02 | -0.016 | 0.363 (active) | -0.029 | -0.036 | -0.116 | 0.027 | -0.034 | -0.004 | 0.016 | -0.022
CPD (UniProt O75976) | 0.002 | 0.032 | -0.101 | -0.008 | 0.016 | 0.019 | 0.018 | 0.032 | -0.034 | -0.111 | 0.011
CRKL (UniProt P46109) | -1.11 (active) | -0.019 | -0.015 | -0.005 | 0.004 | 0.023 | 0.005 | 0.066 | -0.031 | -0.064 | 0.014
CASP3 (UniProt P42574) | 0.051 | 0.053 | 0.075 | 0.043 | -0.029 | 0 | -0.043 | -0.057 | 0.018 | -0.051 | 0.044
CSTF2 (UniProt P33240) | 0.015 | -0.054 | 0.086 | -0.031 | -0.028 | -0.08 | -0.011 | 0.07 | -0.049 | -0.042 | 0.022
CD151 (UniProt P48509) | -0.054 | 0.139 | 0.125 | 0.024 | 0.094 | -0.025 | -0.007 | 0.031 | -0.063 | -0.009 | -0.121
C4A (UniProt P0C0L4) | -0.024 | -0.016 | -0.129 | 0 | 0.021 | 0.265 | -0.071 | 0.059 | 0.038 | 0.146 | 0.149
CCNB1 (UniProt P14635) | -0.031 | -0.015 | -0.03 | 0.016 | -0.002 | 0 | 0.031 | -0.015 | -0.076 | -0.032 | -0.015
CASTOR2 (UniProt A6NHX0) | 0.076 | 0.113 | -0.034 | 0.06 | -0.072 | 0.056 | 0.04 | -0.03 | -0.005 | 0.076 | -0.104
CHKA (UniProt P35790) | 0.015 | -0.316 (active) | 0.014 | 0.012 | -0.023 | -0.034 | -0.055 | 0.013 | -0.011 | -0.012 | 0.021
CHERP (UniProt Q8IWX8) | 0.015 | -0.054 | -0.096 | -0.095 | 0.129 | 0.099 | -0.001 | 0.03 | -0.121 | -0.042 | 0.026
COX5A (UniProt P20674) | 0.019 | 0.103 | 0.117 | 0.024 | 0.024 | -0.078 | -0.041 | -0.055 | -0.228 | -0.046 | 0.132
CD55 isoform 7 (UniProt P08174) | -0.048 | 0.028 | 0.128 | 0.108 | 0.018 | -0.044 | 0.009 | -0.006 | -0.043 | -0.047 | -0.006
CALB1 (UniProt P05937) | -0.029 | -0.014 | -0.161 | -0.041 | 0.022 | -0.027 | 0.062 | 0.006 | 0.016 | -0.035 | -0.016
